TGFb inhibitor = blocks TGF-b signaling; HepG2 CAGA-GFP TGF-b/SMAD3 reporter, GFP fluorescence, 18 h; TGF-beta stimulated, 500 pg/mL final; hit rate 1.2% among 410,000; Potency, µM (doses to about 46.1 µM), for inactives: top-dose activity, negative = inhibition, usual class: inhibitors; also: % is scaled to controls: 0 for no effect and ±100 for the full control effect; nearly all actives have a fitted effect of over 65% in size
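Read-out: total well GFP (ex488/em500-530) summed from mean per-cell fluorescence. Cells: HEPG2 CAGA-GFP, 1% FBS DMEM, 18 h at 37 degrees C with 500 pg/mL final TGF-beta. Unstimulated wells served as the full-inhibition control; stimulated DMSO wells = 0%.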
HT1080NT lethal = kills 2HG-producing HT-1080-NT fibrosarcoma cells; hit rate 1.6% among 360,000; AID 686970; Potency, µM (top dose mostly 46.1 µM), for inactives: at the top dose activity, negative = less viability, most hits filed as cytotoxic; HT-1080-NT fibrosarcoma viability, CellTiter-Glo ATP luminescence, 48 h;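 also: NT is the 2HG producing partner of a matched IDH1 knockdown line; 0% = DMSO-treated cells and -100% = media-only wells without cells; nearly all actives have a fitted effect of over 55% in size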
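HT-1080-NT; 750 cells/well; 5% FBS RPMI; 48 h compound, 37 degrees C; CellTiter-Glo luminescence; curve fitting and curve-class assignment.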
KB-3-1 cytotox = kills parental KB-3-1 adenocarcinoma cells; KB-3-1 viability, CellTiter-Glo ATP luminescence, 72 h; Potency, µM (doses to about 46.1 µM), hits mostly cytotoxic; hit rate 1.4% among 400,000; also: % is scaled to controls: 0 for no effect and ±100 for the full control effect; nearly all actives have a fitted effect of over 60% in size
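Cells are dispensed, compounds pinned in, plates held at 37 °C for 72 h, then CellTiter-Glo is added and luminescence read after 10 minutes. Cell line: parental KB-3-1 in phenol-red-free DMEM, 10% FBS.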
HepG2 viability = kills HepG2 cells in TGF-b inhibitor counter-screen; HepG2 CAGA-GFP viability, ATP luminescence, 18 h; Potency, µM (titrated, usually from 46.1 µM), inactives show at the top dose activity change, negative = cytotoxicity, actives largely listed as cytotoxic; hit rate 0.76% among 410,000; AID 588856
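HepG2 CAGA-GFP cells (1000/well, DMEM with 1% FBS) received compound, then TGF-beta at 500 pg/mL final, and were incubated 18 hours at 37 degrees C. Viability was read by CellTiter-Glo luminescence. Media-only wells were set as complete cell-killing and DMSO as no toxicity.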
HT1080 IDH1KD tx = HT-1080 IDH1 knockdown cell toxicity (counter line); hit rate 2% among 360,000; AID 686971; HT-1080 IDH1 knockdown viability, ATP luminescence, 48 h; Potency, µM (doses to about 46.1 µM), without a hit: top-dose activity, negative = toxicity, actives largely listed as cytotoxic;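 also: 0% = DMSO wells and -100% = cell-free medium wells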
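Luminescent ATP read-out (CellTiter-Glo, 10 min at room temperature) after 48 h compound exposure at 37 °C gave viability of IDH1-knockdown HT-1080 cells. Activity was normalised to DMSO and cell-free wells, then fitted as concentration-response curves.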
KB-V1 MDR tox = kills drug-selected multidrug resistant KB-V1 cells; KB-V1 MDR cells viability, CellTiter-Glo, 72 h; Potency, µM (highest dose often 46.1 µM), most hits filed as cytotoxic; hit rate 3.4% among 400,000; also: % is scaled to controls: 0 for no effect and ±100 for the full control effect; nearly all actives have a fitted effect of over 60% in size
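Cytotoxicity via CellTiter-Glo luminescence after 72 h compound exposure at 37 degrees C. Cells: drug-selected KB-V1 line, DMEM phenol-red free plus 10% FBS. Compounds tested at multiple concentrations; normalized data fitted to concentration-effect curves.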
* marks the source's active call; other numbers are inactive results; i = inactive; ? = inconclusive; / = no result given. Rows were chosen to be rich in hits. Some 6.6% of all compounds tested hit in one or more screens of this group. Calls follow the shape of the dose curve; as a rule, active = well fitted curve in the direction sought with a large enough effect; inconclusive = small, poorly fitted or top-dose-only effect, or another doubt; inactive = no such curve, though single readings can be large; an effect the other way counts as inactive or inconclusive. Potency is read from the fitted curve at half-maximal effect.

SMILES | TGFb inhibitor | HT1080NT lethal | KB-3-1 cytotox | HepG2 viability | HT1080 IDH1KD tx | KB-V1 MDR tox
CCOc1ccc(NC(=O)CC2C(=O)N(c3ccccc3)C(=O)N2C2CCCCC2)cc1 (centres undefined) | -16% | / | i | -12% | / | i
COc1ccc(Br)cc1Cn1nnc(C(=O)Nc2ccc(C)cc2C)c1N | ? | / | ? | -17% | / | i
CNS(=O)(=O)c1ccc(NC(=O)C2c3ccccc3Oc3ccccc32)cc1 | 0% | -7% | i | -5% | -22% | i
COc1ccc(-c2cc(C3C4C=CCCC4(C)C(=O)N3Cc3ccccc3)ccc2F)cc1 (centres undefined) | 11µM* | / | / | -8% | / | /
Nc1nc2ncccc2cc1C(=O)NCCc1cccs1 | / | -13% | ? | / | 15µM* | i
COc1cccc(CNc2nc3cc(-c4ccccc4)sc3c(=O)n2C)c1 | ? | ? | 7.3µM* | -15% | -20% | 2.3µM*
COc1cc2c(cc1OC)C(C)N(C(=O)c1ccc(Br)o1)CC2 (centres undefined) | 7% | -23% | 21µM* | -19% | -20% | 13µM*
COc1cccc(-n2nnnc2SCC(=O)Nc2nc3c(s2)CCCC3)c1 | -9% | -6% | i | -10% | -9% | i
O=C1C(=O)c2ccccc2C(O)=C1CC=C(Cl)Cl | ? | -7% | 15µM* | -43% | -29% | 3.7µM*
O=C(Nc1nc(-c2ccccc2)cs1)c1ccc(N2CCOCC2)c([N+](=O)[O-])c1 | -16% | ? | ? | -24% | ? | 1.8µM*
COc1cc(OC)c(NC(=O)Cn2c(=O)nc(-c3ccccc3)c3ccccc32)cc1Cl | 10% | / | i | -3% | / | i
COc1ccc(S(=O)(=O)c2c(C(=O)c3ccc(C)c(C)c3)cnc3ccc(C)cc23)cc1 | 1% | / | i | 3% | / | i
CCCN(Cc1cccs1)C(=O)Nc1cc(Cl)ccc1C | 13% | / | i | -3% | / | i
O=C(NNc1ccnc2cc(Cl)ccc12)C1CCCCC1 | -26% | 3.7µM* | 5.8µM* | 16% | ? | ?
COC(=O)C1=CN(c2ccc(F)cc2)C(N)=C(C#N)C1c1ccc(-c2ccccc2)cc1 (centres undefined) | / | 10µM* | ? | / | 10µM* | 16µM*
CCCCCc1c(-c2ccc(F)cc2F)ncn1CCc1ccccc1OC | / | ? | ? | / | ? | 13µM*
CCc1ccc(CNC(=O)CN2C(=O)CSc3c2c(C)nn3-c2ccccc2)cc1 | -29% | / | i | -9% | / | i
O=C(NCCSCc1c(F)cccc1Cl)c1ccc(CN2CCOCC2)cc1 | -3% | 16% | ? | -3% | 9% | 16µM*
Cc1ccc2nc(Cl)c3cc(C(=O)NC4CCCCC4)sc3c2c1 | 0% | / | i | 0% | / | ?
CCOC(=O)c1ccc(NC(=O)C(CC)Sc2nncn3c2cc2oc(C)cc23)cc1 (centres undefined) | 1% | / | i | -4% | / | i
COc1cc(-c2nnc(-c3ccncc3)o2)ccc1OCc1ccccc1 | -1% | 3% | i | -3% | -1% | i
Cc1ccc(Nc2nc(N)c([N+](=O)[O-])c(N3CCOCC3)n2)cc1C | 2% | -2% | i | -10% | -1% | i
CCOc1ccc(C(=O)N/N=C(/C)C2C(=O)c3ccccc3C2=O)cc1 | 3% | -12% | i | 6% | -12% | ?
Cc1ccc(-c2nc(C)c(CCNC(=O)C(=O)Nc3ccc4c(c3)OCCO4)s2)cc1 | 41% | / | i | 23% | / | i
CCCN(CC(=O)Nc1ccccc1C)C(=O)COc1c(Cl)cccc1Cl | 4% | 1% | i | 4% | -7% | 5.8µM*
SMILES | TGFb inhibitor | HT1080NT lethal | KB-3-1 cytotox | HepG2 viability | HT1080 IDH1KD tx | KB-V1 MDR tox
O=C(CSc1cc(Cl)ccc1Cl)NC1CCCc2ccccc21 (centres undefined) | -26% | 1% | i | -13% | -3% | i
Cc1cc2c(c(C#N)c1C)NC=NC2C (centres undefined) | 0% | -13% | i | -21% | 3% | i
COc1cc(F)cc(-c2ccc3c(c2)c(-c2cccs2)c(-c2cc(OC)cc(OC)c2)n3C)c1 | 0% | -17% | i | 5% | -4% | i
CN(C)CCNC(=O)c1cc2c(s1)-c1ccc(Cl)cc1SC2 | 11µM* | ? | ? | 11µM* | ? | i
COc1ccc(C(CCNCc2ccc(N(C)C)cc2)c2ccccc2)cc1 (centres undefined) | ? | 18µM* | i | -186% | ? | ?
COc1cccc(C(=O)NCCS(=O)(=O)N2CCCCCC2)c1 | 0% | 11% | i | -3% | 23% | 12µM*
CC(C)(C)C1CCC2(CC1)C(C#N)=C(SCC(=O)Nc1ccccc1)NC(=O)C2C#N (centres undefined) | 7.1µM* | 15µM* | ? | 10µM* | ? | i
CC12CCC=CC1C(c1ccoc1)N(Cc1ccccc1)C2=O (centres undefined) | ? | / | / | -33% | / | /
CCOC(=O)C1=C(COC(=O)/C=C/c2ccc(OC)cc2OC)NC(=O)NC1C (centres undefined) | 4% | 5% | i | -2% | 5% | 6.5µM*
Cc1ccc(-c2csc3ncnc(Sc4nnc(CN5CCCCCC5=O)o4)c23)cc1 | 0% | 0% | 12µM* | -100% | -11% | i
CCN(CC)S(=O)(=O)c1ccc(N2CCCC2)c(NC(=O)C2=COCCO2)c1 | 1% | 11% | i | 3% | 5% | i
COc1ccc(CCNCC(O)Cn2c3ccccc3c3ccccc32)cc1OC (centres undefined) | ? | -6% | ? | 11µM* | 23µM* | ?
C=CCN(C(=O)C1CC(=O)N(C2CCCC2)C1)c1nc(-c2ccc(S(C)(=O)=O)cc2)cs1 (centres undefined) | 0% | -19% | 18µM* | -27% | -15% | 2.9µM*
COc1ccc(Cl)cc1NC(=O)Cn1ncc2c3ccccc3n(Cc3ccccc3)c2c1=O | -8% | / | i | -10% | / | i
N=C1SCC(=O)N1c1ncc(Cc2ccc(F)cc2)s1 | ? | ? | i | -27% | 16µM* | i
O=C(NCc1ccccc1)C(C1CC1)n1c(=O)c(-c2cc3ccccc3[nH]2)nc2ccccc21 (centres undefined) | / | 23µM* | i | / | ? | i
